Experimental data as given in PubChem BioAssay (NCI).
This is part of a sample that, as a whole, favours compounds with a hit. Of some 83,000 tested, about 20% had one in any assay.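 Method: cells in 96-well plates; compound added at one concentration; 48 h incubation; percent growth measured; values under 10 scored active.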 Activity calls are given as the source filed them.

test system: MDA-MB-468 breast; experiment: NCI-60 one-dose screen, 48 h (100 = growth as untreated, 0 = no growth, -100 = all killed); settings: 10 µM unless noted

| SMILES | growth |
| --- | --- |
| COc1ccc(/C=N/NC(=O)Cn2nnc3ccccc32)cc1 | 103% (inactive) |
| N=C1CC(=O)NN1C(=O)CSc1nc2sc3c(c2c(=O)n1-c1ccc(Cl)cc1)CCCC3 | 106% (inactive) |
| Nc1ccccc1NC(=O)c1ccc(NC(=O)C/C=C/c2cccnc2)cn1 | -19.6% (active) |
| COc1ccc(/C=C\c2cc(OC)c(OC)c(OC)c2)cc1OCC(=O)Nc1ccc2nc(C)sc2c1 | 7.78% (active) |
| O=S(=O)(NC1c2ccccc2Oc2ccccc21)c1cc(Cl)ccc1Cl | 78.9% (inactive) |
| Fc1c[c-]c(-c2ccccn2)c(F)c1.[CH3-].[Pt+2].c1ccc(P(C[PH+](c2ccccc2)c2ccccc2)c2ccccc2)cc1 | -38.3% (active) |
| CCCCOC(=O)c1ccc(NC(=O)CCl)cc1 | 50% (inactive) |
| O=C(Cn1cc(CN2C(=O)c3ccccc3S2(=O)=O)nn1)Nc1nc2ccccc2s1 | 130% (inactive) |
| CC1(n2nnnc2N2CCCN(c3ncccc3N)CC2)CCC1 | 93% (inactive) |
| COc1cc(/C=C/c2ccnc3ccccc23)cc(OC)c1OC | -8% (active) |
| COc1cccc(-c2nn(-c3ccccc3)cc2-c2ccnc(NCCNC(=O)Nc3ccc(Cl)c(Cl)c3)c2)c1 | -17.4% (active) |
| CSc1nc(S(C)(=O)=O)nc2[nH]c(=O)[nH]c12 | 103% (inactive) |
